Bioassay records from PubChem BioAssay.
Shown are actives, neighbours in structure and some others; about 2.4% of the full set was active somewhere.
Pol eta inh: DNA polymerase eta (human) inhibition. Q9Y253. recombinant Pol eta, fluorescent DNA replication assay. Potency, µM (titrated, usually from 114 µM), most hits filed as inhibitors. 390,000 compounds, 1.2% hits. AID 588591
Target sequence (Q9Y253 whole entry, looked up): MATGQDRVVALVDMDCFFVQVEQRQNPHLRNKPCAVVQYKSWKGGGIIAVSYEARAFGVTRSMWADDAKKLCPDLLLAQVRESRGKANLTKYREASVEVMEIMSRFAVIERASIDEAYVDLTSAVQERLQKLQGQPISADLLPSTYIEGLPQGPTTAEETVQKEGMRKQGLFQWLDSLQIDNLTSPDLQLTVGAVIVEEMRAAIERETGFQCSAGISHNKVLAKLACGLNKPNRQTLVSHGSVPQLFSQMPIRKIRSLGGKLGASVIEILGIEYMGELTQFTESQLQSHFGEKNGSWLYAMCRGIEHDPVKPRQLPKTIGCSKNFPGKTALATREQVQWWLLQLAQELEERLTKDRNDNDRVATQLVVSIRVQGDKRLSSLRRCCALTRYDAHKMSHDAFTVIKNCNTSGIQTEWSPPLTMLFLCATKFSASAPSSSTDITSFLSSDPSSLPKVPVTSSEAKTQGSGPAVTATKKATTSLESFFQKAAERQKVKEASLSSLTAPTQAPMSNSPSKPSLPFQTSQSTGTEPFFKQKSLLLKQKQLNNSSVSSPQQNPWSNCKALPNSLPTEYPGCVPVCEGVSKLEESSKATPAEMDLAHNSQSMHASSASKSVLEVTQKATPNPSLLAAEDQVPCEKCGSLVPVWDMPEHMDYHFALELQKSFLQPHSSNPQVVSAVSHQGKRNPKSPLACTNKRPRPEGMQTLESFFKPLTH
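Pol eta at 10 nM preincubated with compounds 15 min at room temperature; reaction started with fluorescent substrate (50 nM final) and read kinetically at 0 and 10 min.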
TDP1 inh: blocks human tyrosyl-DNA phosphodiesterase 1; recombinant TDP1, AlphaScreen DNA substrate cleavage; Potency, µM (doses to about 130 µM), actives largely listed as inhibitors; 350,000 compounds, 0.28% hits; AID 485290; note: nearly all actives have a fitted effect of over 40% in size
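Signal: AlphaScreen proximity between streptavidin donor and anti-FITC acceptor beads on intact substrate. Reaction: Tdp1 1 nM, substrate 15 nM final, 5 min RT after 15 min compound preincubation.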
Pol iota inh: blocks human DNA polymerase iota activity; Pol iota fluorescent replication assay, 10 min; Potency, µM (series often up to 115 µM), most hits filed as inhibitors; 390,000 compounds, 1% hits; AID 588590
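Fluorescent replication assay read twice, at 0 min and 10 min after adding 50 nM (final) substrate. Enzyme (10 nM) and compounds were first incubated 15 min at room temperature; enzyme-free buffer wells were negative controls.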
POLK inh: inhibitors of human DNA polymerase kappa | Potency, µM (titrated, usually from 107 µM), usual class: inhibitors | AID 588579 | 400,000 compounds, 0.53% hits | purified Pol kappa, fluorescent DNA synthesis assay, 10 min | Q9UBT6
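50 nM final substrate added after 15 min RT preincubation of 10 nM Pol kappa with compound; fluorescence read at 0 and 10 min.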
Pol beta inh: inhibitors of human DNA polymerase beta; 340,000 compounds, 1.3% hits; Pol beta primer extension/strand displacement, fluorescence kinetic; Potency, µM (series often up to 114 µM), hits mostly inhibitors; P06746
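10 nM enzyme + cpd, 15 min RT; start with substrate 50 nM final; read 0 min and after 10 min RT. Corrected, normalized data; 4-parameter Hill curve fit.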
Of the large screens only hits and unclear results are named; the others gave an inactive call; ! = not confirmed by another sample. Calls come from the whole dose curve; as a rule, active = well fitted curve in the direction sought with a large enough effect; inconclusive = small, poorly fitted or top-dose-only effect, or another doubt; inactive = no such curve, though single readings can be large; an effect the other way counts as inactive or inconclusive.

O=C1NC(=O)N(c2ccc3c(c2)OCO3)C(=O)/C1=C\c1ccc(-c2ccccc2C(=O)O)o1	Pol eta inh 10µM, TDP1 inh 11.2µM, Pol iota inh 20µM, POLK inh 79.4µM, Pol beta inh 10µM
CCN(CC)C(=O)Cn1cc(S(=O)(=O)CC(=O)NCc2ccc(C)cc2)c2ccccc21	none (no result: TDP1 inh, Pol beta inh)
CCOc1ccc2nc(N=Nc3c(O)[nH]c(=O)[nH]c3=O)sc2c1	Pol eta inh inconclusive, TDP1 inh 39.8µM
CCCCNC(=O)c1cc(-c2cccnc2)nc2ccc(S(=O)(=O)NCCCC)cc12	Pol beta inh inconclusive
CCn1c(O)c(C=Nc2ccc(N3CCOCC3)cc2)c(=O)n(CC)c1=S	Pol beta inh 17.8µM
O=C(O)c1cc(O)c(O)c(O)c1	TDP1 inh inconclusive, POLK inh 10µM! (no result: Pol eta inh, Pol iota inh, Pol beta inh)
NC1C=CC=C(C(=O)O)C1 (stereo not drawn)	Pol eta inh inconclusive, TDP1 inh 3.98µM!, POLK inh inconclusive
ClCBr	none (no result: Pol eta inh, Pol iota inh, POLK inh, Pol beta inh)
CCOC(=O)Nc1ccc(NCc2ccc(F)cc2)nc1N	Pol eta inh 28.2µM, Pol iota inh 3.98µM
Cc1ccc(-c2nc(S(=O)(=O)c3ccc(C)cc3)c(SCC(=O)Nc3ccc(F)cc3)o2)cc1	Pol beta inh inconclusive
CCOc1ccc2nc(N=Nc3c(O)[nH]c(=S)[nH]c3=O)sc2c1	Pol eta inh inconclusive
N.N.N.N.N.N.N.N.N.N.N.N.N.N.O.O.[Ru+4].[Ru+5].[Ru+5]	POLK inh 26.7µM (no result: Pol eta inh, TDP1 inh, Pol iota inh, Pol beta inh)
CC1(C)C(=O)CC[C@]2(C)C3C(=O)C=C4[C@H]5C[C@@](C)(C(=O)O)CC[C@]5(C)CC[C@]4(C)[C@]3(C)CC[C@@H]12 (stereo partly drawn)	Pol beta inh 44.7µM
CC1=C2C3OC(=O)C(C)C3CC[C@@]2(C)C=CC1=O (stereo partly drawn)	TDP1 inh 14.1µM!
NC(=O)Cn1cc(C=C2C(=O)NC(=O)NC2=O)c2ccccc21	Pol iota inh inconclusive (no result: TDP1 inh)
Cc1cc(/C=C/c2ccnc3ccccc23)ccc1N(CCCl)CCCl	Pol iota inh inconclusive (no result: Pol eta inh, TDP1 inh, Pol beta inh)
COC(=O)C1=Nc2ccccc2/C1=C\c1c(O)n(-c2ccc(Br)cc2)c(=O)[nH]c1=O	Pol eta inh 35.5µM, Pol beta inh inconclusive
O=C(Nc1cc(C(F)(F)F)cc(C(F)(F)F)c1)c1cc(Cl)ccc1O	POLK inh 29.9µM! (no result: Pol eta inh, Pol iota inh, Pol beta inh)
CCCOC(=O)Nc1ccc([As](=O)(O)O)cc1NC(=O)OCCC	none (no result: TDP1 inh)
O=c1c(O)c(-c2ccc(O)c(O)c2)oc2c(O)c(O)cc(O)c12	POLK inh 1.12µM (no result: Pol eta inh, Pol iota inh, Pol beta inh)
c1ccc2c(c1)CCCC2	none (no result: Pol eta inh, Pol iota inh, POLK inh, Pol beta inh)
Cc1ccc(N2C(=O)/C(=C/c3ccc(CN(CCC#N)S(C)(=O)=O)o3)C(=O)NC2=S)cc1	Pol eta inh 2.24µM, Pol iota inh 3.16µM, POLK inh 17.8µM, Pol beta inh 6.31µM
C/C(CC(=O)Nc1cc(C)ccn1)=N\NC(=O)c1ccncc1	none
Cc1cccc2c3c(ccc12)C1=C(C(=O)C3=O)[C@@H](C)CO1	POLK inh inconclusive (no result: Pol eta inh, Pol iota inh, Pol beta inh)
COC(=O)C1=Nc2ccccc2/C1=C\c1c(O)n(-c2ccc(OC)cc2)c(=O)[nH]c1=O	Pol eta inh inconclusive, Pol iota inh inconclusive, Pol beta inh inconclusive
Cc1cc(C(C#N)c2ccc(Cl)cc2)c(Cl)cc1NC(=O)c1cc(I)cc(I)c1O (stereo not drawn)	Pol eta inh 50.1µM, Pol iota inh inconclusive, POLK inh inconclusive (no result: Pol beta inh)
C=CCN1C(=O)/C(=C/c2ccc(N3CCOCC3)o2)C(=O)NC1=S	Pol iota inh inconclusive, Pol beta inh inconclusive
Cc1cc(C)cc(N2C(=O)/C(=C\c3ccc(N4CCN(C)CC4)o3)C(=O)NC2=S)c1	Pol iota inh 31.6µM
COc1ccc(C(=O)O)cc1OC	none (no result: Pol beta inh)
O=C(Nc1cc(C(F)(F)F)cc(C(F)(F)F)c1)c1cccn(Cc2ccccc2Cl)c1=O	none
CC(=O)c1ccc2c(c1)C1C(Cl)C(Sc3ccccc3[N+](=O)[O-])CC1C(C(=O)O)N2 (stereo not drawn)	Pol eta inh 3.55µM, Pol iota inh inconclusive, POLK inh inconclusive, Pol beta inh 39.8µM
Cc1cccc(N(C)S(=O)(=O)c2cc(-c3cnc(C4CC4)o3)ccc2C)c1	Pol iota inh inconclusive (no result: Pol eta inh)
O=C(Nc1cccc(C(=O)Nc2cc(C(=O)Nc3ccc([S+](=O)([O-])[O-])c4cc([S+](=O)([O-])[O-])cc(SOOO)c34)ccc2F)c1)Nc1cccc(C(=O)Nc2cc(C(=O)Nc3ccc([S+](=O)([O-])[O-])c4cc([S+](=O)([O-])[O-])cc([S+](=O)([O-])[O-])c34)ccc2F)c1	TDP1 inh 2.24µM, POLK inh 0.0597µM (no result: Pol eta inh, Pol iota inh, Pol beta inh)
Cc1cccc(N2C(=O)CSC23C(=O)N(CC(=O)Nc2cccc(Cl)c2)c2ccccc23)c1 (stereo not drawn)	Pol iota inh inconclusive
COc1ccc(N2C(=O)/C(=C/c3ccc(N(C)C)o3)C(=O)NC2=S)cc1	Pol iota inh inconclusive (no result: TDP1 inh)
CC(=O)[O][Hg][c]1ccccc1	TDP1 inh 31.6µM (no result: Pol eta inh, Pol iota inh, Pol beta inh)
Cc1cc(/C=C/c2cccc3sc(C)[n+](CCCCI)c23)ccc1N(CCCl)CCCl	Pol iota inh 79.4µM, POLK inh 56.2µM (no result: Pol eta inh, TDP1 inh, Pol beta inh)
C[C@@]12C(=O)OC(=O)[C@]1(C)[C@H]1CC[C@@H]2O1	none (no result: Pol eta inh, Pol iota inh, Pol beta inh)
CCn1cc(C=C2C(=O)NC(=O)NC2=O)c2ccccc21	Pol iota inh 20µM, Pol beta inh inconclusive (no result: TDP1 inh)
O=C(NCc1ccccc1)c1cccc(Nc2nc3ccccc3n3nnnc23)c1	Pol iota inh inconclusive
O=C(O)c1[nH]n(-c2ccc(S(=O)(=O)O)cc2)c(=O)c1N=Nc1ccc(S(=O)(=O)O)cc1	Pol iota inh inconclusive (no result: Pol eta inh, TDP1 inh, Pol beta inh)
Cc1c(C(=O)Nc2ccccc2Cl)oc2ccc(S(=O)(=O)N3CCCCC3)cc12	Pol iota inh inconclusive
CN(C)c1ccc(/C=C/c2cc[n+](C)c3ccccc23)cc1	Pol eta inh inconclusive, Pol iota inh 79.4µM, POLK inh inconclusive, Pol beta inh inconclusive
Cc1ccc(-n2nc3c(=O)n(CC(=O)NCC(C)c4ccccc4)nc(C)c3c2C)cc1 (stereo not drawn)	none
COC1C(C)OC(OC2CC(C)(O)Cc3cc4c(c(O)c32)C(=O)c2c(O)cc3c(c2C4=O)OC2OC3(C)C(O)C(N(C)C)C2O)C(OC)C1(C)OC (stereo not drawn)	Pol eta inh inconclusive, Pol iota inh inconclusive, POLK inh 25.1µM (no result: TDP1 inh, Pol beta inh)
O=C(O)c1ccc(-n2c(O)c(/C=C3\C=Nc4ccccc43)c(=O)[nH]c2=O)cc1	Pol eta inh 50.1µM, Pol iota inh inconclusive (no result: TDP1 inh)
COC(=O)c1ccc(N=C(c2ccccc2)c2c(O)n(C)c(=O)n(C)c2=O)cc1	Pol iota inh 31.6µM (no result: TDP1 inh)
O=C(NCc1ccc2c(c1)CCN2C(=O)c1ccccc1)Nc1cccc(C(F)(F)F)c1	Pol eta inh inconclusive
CC(=O)NNc1ccccc1	none (no result: Pol eta inh, Pol iota inh, POLK inh, Pol beta inh)
O=c1[nH]c(=O)n(-c2cccc(F)c2)c(O)c1/C=C1\C=Nc2ccccc21	Pol iota inh 14.1µM (no result: TDP1 inh)
